# About 3,300 (0.89%) of roughly 370,000 compounds were called active.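 Rule for the calls: active = activation above the mean of all tested compounds plus 3 SD, computed per campaign excluding outliers beyond control limits (cut at about 13% in these data); inactive = the rest.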 The list comes from a sample in which actives are over-represented; it also holds similar structures and randomly drawn compounds.
# Target: Kallikrein-7 (Homo sapiens) (UniProt P49862)
# Assay: proKLK7 zymogen activators, primary screen, biochemical, fluorescence intensity (AID 652039)
# Conditions: purified proKLK7, EDANS-DABCYL substrate fluorescence; at 7 µM; hits give high values; 100% is mature enzyme control, 0% vehicle
# Chain of Kallikrein-7 (Homo sapiens) (P49862 whole entry, looked up): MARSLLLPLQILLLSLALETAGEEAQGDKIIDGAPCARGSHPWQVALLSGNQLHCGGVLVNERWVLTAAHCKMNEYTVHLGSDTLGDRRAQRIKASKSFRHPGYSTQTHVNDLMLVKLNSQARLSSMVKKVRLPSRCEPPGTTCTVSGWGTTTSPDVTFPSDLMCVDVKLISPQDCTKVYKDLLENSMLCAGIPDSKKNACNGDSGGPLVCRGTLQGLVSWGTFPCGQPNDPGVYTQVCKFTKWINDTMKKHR
row,SMILES,activation
1,CCCN1CCN(C(=O)Cn2ncc3ccccc32)CC1,-0.42% (inactive)
2,CCOCCCNC(=S)Nc1ccc2nc(N3CCN(CC)CC3)cc(C)c2c1,2.27% (inactive)
3,CCN1CCCC1CNC(=O)c1cc2cc(OC)c(OC)cc2[nH]1 (stereo not given),17.5% (active)
4,CCOc1c2ccc(C(=O)NCc3ccc4c(c3)OCO4)cc2nn1C,16.6% (active)
5,CCOC(=O)C1CCCN(C(=O)c2cccc(S(=O)(=O)N3CCOCC3)c2)C1 (stereo not given),-0.32% (inactive)
6,CC(C)CNC(=O)OCc1cn(Cc2ccc(F)cc2)nn1,-0.65% (inactive)
7,CN(CCNC(=O)c1cc2c(-c3ccccc3F)nn(C)c2s1)C1CCCCC1,-1.03% (inactive)
8,O=C(c1cccc(N2CCCC2=O)c1)N1CCOCC1,-0.32% (inactive)
9,Cc1csc(OCC(=O)Nc2ccc(C)c(C)c2)n1,0.44% (inactive)
10,CS(=O)(=O)N(CC(O)Cn1c2ccccc2c2ccccc21)c1cccc2ccccc12 (stereo not given),-1.25% (inactive)
11,COCCCNC(=O)C[C@H]1C[C@@]2(C(=O)OC)C(=C[C@H](C(C)(C)C)O[C@@H]2C)N(Cc2ccc(Cl)cc2Cl)C1=O,-0.25% (inactive)
12,O=C(CSc1nnc(-c2ccccn2)n1-c1ccccc1)Nc1ccc2cn[nH]c2c1,0.28% (inactive)
13,CCOC(=O)[C@@]12CN(C(=O)OC(C)(C)C)CC=C1N(Cc1ccc(OC)cc1)C(=O)[C@H]2CC(=O)NCc1ccc(OC)c(OC)c1,0.61% (inactive)
14,C=CCN1C(=O)[C@H](CC(=O)N2CCN(C(=O)OCC)CC2)[C@@]2(C(=O)OCC)CCCC=C12,-0.4% (inactive)
15,Cc1ccc(NS(=O)(=O)c2ccc3c(c2)NC(=O)CO3)cc1,-0.54% (inactive)
16,CC1(C)CC(=O)CC2(C1)NCC(c1ccccc1Cl)c1c2[nH]c2ccccc12 (stereo not given),0.29% (inactive)
17,O=C(C1CCN(S(=O)(=O)c2ccccc2)CC1)N1CCN(C2CCCCC2)CC1,0.53% (inactive)
18,COc1ccccc1CNC(=O)COC(=O)CNS(=O)(=O)c1ccc(NC(C)=O)cc1,-0.12% (inactive)
19,COc1ccc2oc(=O)c(C(=O)N3CCCC3)cc2c1,21.5% (active)
20,COc1nc(N=C(N)N)nc2c(C)cccc12,22.7% (active)
21,COc1ccc(CCC(=O)Nc2ccc(Cl)c(S(=O)(=O)N3CCOCC3)c2)cc1OC,0.18% (inactive)
22,Cc1oc2nc(SCC(=O)NCc3cccnc3)nc(N)c2c1C,0.33% (inactive)
23,Cc1oc2nc(SCC(=O)Nc3ccc(S(N)(=O)=O)cc3)nc(NC(=O)c3ccccc3)c2c1C,16.3% (active)
24,COc1cccc(C(=O)Nc2cc3c(cc2Br)OCCCO3)c1,-0.41% (inactive)
25,COc1cc2c(cc1OC)C(Nc1ccc(S(N)(=O)=O)cc1)=NC(C)(C)C2,0.68% (inactive)

# Source: PubChem BioAssay AID652039 (The Scripps Research Institute Molecular Screening Center, 2013)
